# From PubChem BioAssay
# FAS-TE inh: FAS thioesterase domain inhibitors, primary screen, biochemical, fluorescence intensity, uHTS. Fatty acid synthase (Homo sapiens), P49327. hit rate 0.67% among 360,000. recombinant FAS-TE, OMFH fluorogenic substrate, fluorescence endpoint. AID 602261, 2012. inhibition, % at 15 µM;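 active = compounds whose normalised, plate-corrected inhibition of enzyme fluorescence in the single-dose primary screen is 50% or more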;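 note: 0% = DMSO with enzyme and 100% = substrate without enzyme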
# sPLA2-III inh: human group III sPLA2 inhibitors, primary screen, biochemical, QFRET, BODIPY PC-A2 liposome substrate; AID 743126, 2013; QFRET BODIPY PC-A2 liposome hydrolysis, fluorescence; Group 3 secretory phospholipase A2 (Homo sapiens), Q9NZ20; hit rate 0.56% among 370,000; inhibition, % at 12.2 µM;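 active = inhibition above mean plus 3 SD of compounds lying within the high and low control bounds, cut at about 19% in these data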;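 note: 0% = median of test compound wells and 100% = no enzyme DMSO wells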
# GRIN3A LBD mod: binders of NR3A ligand-binding domain, primary screen, biophysical, differential scanning fluorimetry, uHTS. Glutamate receptor ionotropic, NMDA 3A (GRIN3A) ligand-binding domain. NR3A LBD differential scanning fluorimetry, Tm shift; 0% = protein alone, 100% = glycine-bound protein. Tm shift relative to glycine control, % at 25 µM. hit rate 2.5% among 340,000. AID 1259313, 2017;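 active = melting temperature shift of at least 10% of the positive control shift, at one fixed dose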
# ADAM17 inh: ADAM17 inhibitors, primary screen, biochemical, QFRET; Disintegrin and metalloproteinase domain-containing protein 17 (Homo sapiens), P78536; recombinant ADAM17, EDANS/DABCYL FRET peptide cleavage; inhibition, % at 6.95 µM; hit rate 0.83% among 370,000; AID 720648, 2013;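 active = inhibition above the mean of compounds lying between control limits plus 3 SD, set per campaign, cut at about 8.5% in these data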;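 note: 0% = DMSO-only wells as the low control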
# ADAM10 inh: human ADAM10 inhibitors, primary screen, biochemical, QFRET, HTS | recombinant ADAM10, EDANS/DABCYL FRET peptide cleavage, 3 h | inhibition, % at 7 µM | hit rate 0.62% among 370,000;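 active = inhibition above a per-campaign cutoff equal to the mean of compounds falling between control-based bounds plus 3 SD, cut at about 20% in these data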;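 note: 0% = DMSO wells while the 100% control is not disclosed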
# Target sequence (O14672 214-748 limits assumed): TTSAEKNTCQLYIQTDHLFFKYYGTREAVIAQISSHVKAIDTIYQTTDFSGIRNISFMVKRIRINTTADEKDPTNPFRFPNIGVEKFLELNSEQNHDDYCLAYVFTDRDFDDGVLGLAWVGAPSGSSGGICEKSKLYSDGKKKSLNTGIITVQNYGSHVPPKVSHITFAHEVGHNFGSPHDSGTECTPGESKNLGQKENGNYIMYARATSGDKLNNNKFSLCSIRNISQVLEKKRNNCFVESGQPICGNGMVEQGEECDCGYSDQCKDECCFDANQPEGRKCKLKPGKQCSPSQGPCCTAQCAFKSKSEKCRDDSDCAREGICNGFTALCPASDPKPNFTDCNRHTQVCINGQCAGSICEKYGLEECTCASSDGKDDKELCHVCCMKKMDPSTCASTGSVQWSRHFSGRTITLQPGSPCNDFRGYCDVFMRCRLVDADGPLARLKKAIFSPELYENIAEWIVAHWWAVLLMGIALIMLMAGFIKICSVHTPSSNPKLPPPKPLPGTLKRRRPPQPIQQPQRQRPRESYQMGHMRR
# Active calls of the source: *; · = no result given. Most compounds without a hit are left out; they make up all but 4.3% or so of the library.
SMILES,FAS-TE inh,sPLA2-III inh,GRIN3A LBD mod,ADAM17 inh,ADAM10 inh
C/C(=N\N1CCN(C2c3ccccc3-c3ccccc32)CC1)c1ccncc1,19,3,15*,-1,1
COC(=O)[C@H]1C[C@@]2(C)c3ccccc3N(S(=O)(=O)c3ccccc3)[C@H]2N1,·,-1,·,-3,2
CN(C)c1ccc(NC(=O)c2sc(SCC(=O)Nc3ccc(Br)cc3)nc2N)cc1,-12,8,16*,-2,-3
COc1ccc(NC(=S)NNc2ccc([N+](=O)[O-])cc2S(=O)(=O)Nc2ccc(C)cc2C)cc1,36,-3,23*,7,4
Cc1ccc(S(=O)(=O)N2C[C@H]3C(=O)C[C@@H](c4ccccc4)N(S(=O)(=O)c4ccc(C)cc4)[C@H]3C[C@H]2c2ccccc2)cc1,42,-10,·,0,-6
COc1ccccc1COC(=O)c1cccc(S(=O)(=O)N(C)Cc2ccccc2)c1,·,-13,·,5,1
Cc1ncc(CO)c(/C=N/Nc2cccc(Cl)n2)c1O,-2,0,15*,-150,-338
CC(C)(C)S(=O)(=O)N1C[C@@H]2CC(=O)C=C2[C@H]1CCO,·,5,·,5,1
CCC(=O)Nc1c(C(=O)Nc2cccc(OC)c2)oc2ccccc12,11,-9,0,-1,-1
C#CCN(CC=C)Cc1ccc(OC)cc1OC,·,3,·,-3,0
O=C(CSc1nc2ccccc2n1Cc1ccccc1)NN=Cc1c[nH]c2ccccc12,·,-23,·,7,12
O=C(C1CCN(c2ncnc3c2sc2cccc(F)c23)CC1)N1CCN(C(=O)C2CCCO2)CC1 (configuration not stated),·,0,·,-23,-94
CC(=O)Nc1cccc(NC(=O)CSc2nnc(NC(=O)C3CC3)s2)c1,-6,-3,2,2,1
Cc1nn(-c2ccccc2)c(Cl)c1/C=N/NC(=O)c1ccccc1NS(=O)(=O)c1cccs1,9,-2,16*,2,2
COc1ccc(-n2c(SCC(=O)Nc3ccc(OCc4ccccc4)cc3)nnc2-c2ccc(C)cc2)cc1,·,0,·,0,-3
Fc1cc(F)c2nc(Nc3nc4cc5c(cc4s3)OCO5)sc2c1,2,1,16*,-48,-164
COc1ccccc1NC(=S)N(Cc1ccccc1)Cc1cccnc1,2,0,0,0,7
CN(C)c1ccc(/C=N/NC(=O)c2nnn(-c3nonc3N)c2COc2ccc(F)cc2)cc1,7,13,11*,-5,-13
CN(C)CC(=O)Nc1cc(C(F)(F)F)ccc1Cl,3,8,0,-5,-4
COC(=O)[C@@H]1C[C@@]2(c3ccccc3)c3ccccc3N(S(=O)(=O)c3ccccc3)[C@H]2N1C(=O)CNC1CCCCC1,·,-12,·,2,6
COc1ccc(C=NNc2ccc([N+](=O)[O-])cc2S(=O)(=O)Nc2ccccc2C(=O)O)cc1OC,42,-43,31*,-2,-3
O=C(Nc1ccc(N2C(=O)C3CCCCC3C2=O)cc1Cl)c1cccs1 (configuration not stated),-1,-4,18*,-6,-4
Cc1nccc(-c2cccc(NC(=O)Nc3ccc(Cl)cc3)c2)n1,-2,-8,25*,-3,-3
O=c1nc(-c2ccccc2)c2ccccc2[nH]1,-4,0,12*,-54,-157
CCOC(=O)NC(=S)Nc1ccc(C(C)(C)C)cc1Br,18,12,18*,-6,8
COc1ccc(-c2csc(Nc3ccc(S(N)(=O)=O)cc3)n2)cc1,15,-3,23*,-2,-10
